Experimental data reported in PubChem BioAssay.
Entries with a potency or affinity are not part of this list. Records with an inconclusive call do not appear. A number with no mark means an inactive call. Active and inactive are the calls of the source.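 How the source made its calls, unless noted: active means signal-lowering compounds whose fitted half-maximal concentration is at or below twice the top tested dose in every run; inconclusive means runs disagree, flat 30 to 70% inhibition, or poor curve fit; inactive means the rest.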

Test: cytotoxicity in IOSE-T80 ovarian epithelial cells, dose response, selectivity assay for PAX8 inhibitor project, cell-based, cherry-pick (AID 687032;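 active means fitted half-maximal concentration for viability loss no higher than twice the top valid dose, in every repeat run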;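 further: cells exposed to compound for 96 h before reading; 0% = neutral control wells and -100% = 2 µM mitoxantrone kill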)
Conditions: CellTiterGlo ATP luminescence, 96 h; series mostly up to 35 µM; activity change, negative = viability loss: at the top concentration

Compound	activity change, negative = viability loss
C[C@H]1CN([C@@H](C)CO)C(=O)CCCn2nncc2CO[C@@H]1CN(C)C(=O)Nc1ccc(-c2cccs2)cc1	12.2%
Cc1ccc(S(=O)(=O)Nc2cccc3c2O[C@@H](CN(C)C(=O)Nc2ccc(C(F)(F)F)cc2)[C@@H](C)CN([C@H](C)CO)C3=O)cc1	3.63%
COc1ccc(CN2[C@H](CO)[C@H]3c4ccccc4NC[C@H]32)cc1	8.15%
CCCN1[C@H](C(=O)N2CCOCC2)[C@@H](CO)[C@@H]2Cn3c(ccc(/C=C/c4ccccc4)c3=O)[C@@H]21	12.8%
O=C(C[C@@H]1C[C@H]2c3cc(NC(=O)C4CCOCC4)ccc3O[C@H]2[C@H](CO)O1)NCc1ccc(Oc2ccccc2)cc1	0.992%
C[C@@H]1CN([C@H](C)CO)C(=O)c2cc(NC(=O)c3ccncc3)ccc2O[C@@H](C)CCCCO[C@H]1CN(C)Cc1ccc(C(F)(F)F)cc1	21.3%
Cc1cccc(-c2ccc([C@H]3[C@@H](CO)N4CCCCN(S(=O)(=O)c5cccc(C)c5)C[C@@H]34)cc2)c1	0.77%
C[C@@H]1CN([C@H](C)CO)C(=O)c2cc(NS(=O)(=O)c3ccc(F)cc3)ccc2O[C@@H]1CN(C)Cc1ccc(C(F)(F)F)cc1	7.32%
C[C@@H]1CN([C@H](C)CO)C(=O)c2c(c3ccccc3n2C)-c2ccccc2CO[C@@H]1CN(C)S(=O)(=O)c1ccc(C(F)(F)F)cc1	9.5%
C[C@@H]1CCCCO[C@@H](CN(C)S(=O)(=O)c2ccc(Cl)cc2)[C@H](C)CN([C@@H](C)CO)C(=O)c2cc(NS(=O)(=O)c3ccc(Cl)cc3)ccc2O1	4.2%
C[C@H](CO)N1C[C@H](C)[C@H](CN(C)S(=O)(=O)c2cccs2)OCCCC[C@H](C)Oc2ccc(NC(=O)NC3CCCCC3)cc2C1=O	1.74%
Cc1ccc(S(=O)(=O)Nc2ccc3c(c2)C(=O)N([C@@H](C)CO)C[C@H](C)[C@@H](CN(C)Cc2ccc(Cl)c(Cl)c2)OCCCC[C@@H](C)O3)cc1	5.2%
C[C@@H]1CCCCO[C@@H](CN(C)Cc2ccc(Cl)c(Cl)c2)[C@H](C)CN([C@H](C)CO)C(=O)c2cc(NS(=O)(=O)c3ccc(F)cc3)ccc2O1	0.128%

Test: inhibitors of CMV-promoter luciferase reporter, dose response, counter-screen for Pax8 inhibitor project, cell-based, HEK293, luminescence, dry powder (AID 743020);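 further: HEK293 cells stably expressing the CMV luciferase reporter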
Conditions: SteadyGlo luminescence, 24 h; series mostly up to 35 µM; activity change, negative = inhibition: at the top concentration

Compound	activity change, negative = inhibition	outcome
C[C@@H]1CN([C@@H](C)CO)C(=O)Cc2cc(N(C)C)ccc2O[C@H]1CN(C)Cc1ccc(Oc2ccccc2)cc1	12.7%	–
C[C@H](CO)N1C[C@H](C)[C@H](CN(C)Cc2ccc3c(c2)OCO3)Oc2ccc(NC(=O)Nc3cccc4ccccc34)cc2C1=O	4.18%	–
COc1ccccc1C#Cc1ccc2c(c1)O[C@H](CN(C)Cc1cccnc1)[C@H](C)CN([C@H](C)CO)S2(=O)=O	0.984%	–
C[C@@H]1CCCCO[C@H](CN(C)Cc2ccc(C(F)(F)F)cc2)[C@H](C)CN([C@H](C)CO)C(=O)c2cc(NS(=O)(=O)c3ccc(F)cc3)ccc2O1	5.2%	–
CN1c2ccc(-c3ccc(C#N)cc3)cc2[C@@H]2[C@@H](CCN2C(=O)NC2CCCCC2)[C@@H]1CO	2.67%	–
Cc1ccc(S(=O)(=O)Nc2ccc3c(c2)C(=O)N([C@@H](C)CO)C[C@H](C)[C@H](CN(C)Cc2ccc(C(F)(F)F)cc2)OCCCC[C@@H](C)O3)cc1	1.93%	–
Cc1ccc(S(=O)(=O)N(C)C[C@H]2Oc3ccc(NC(=O)Nc4ccc(C(F)(F)F)cc4)cc3CC(=O)N([C@@H](C)CO)C[C@H]2C)cc1	1.54%	–
CCCN(C)C[C@H]1OCCCC[C@@H](C)Oc2ccc(NC(=O)c3ccccc3)cc2C(=O)N([C@H](C)CO)C[C@H]1C	-0.007%	–
C[C@@H]1CCCCO[C@H](CN(C)Cc2ccc(Cl)c(Cl)c2)[C@@H](C)CN([C@@H](C)CO)C(=O)c2cc(NS(=O)(=O)c3ccc(Cl)cc3)ccc2O1	-5.71%	–
C[C@@H]1CN([C@H](C)CO)C(=O)c2c(c3ccccc3n2C)-c2ccccc2CO[C@H]1CN(C)C(=O)Nc1cccc(C(F)(F)F)c1	-10.6%	–
C[C@@H]1CCCCO[C@H](CN(C)Cc2ccc(Cl)c(Cl)c2)[C@H](C)CN([C@@H](C)CO)C(=O)c2cc(NC(=O)Nc3ccc(F)cc3)ccc2O1	-0.041%	–
C[C@H](CO)N1C[C@H](C)[C@H](CN(C)Cc2ccc(Cl)c(Cl)c2)Oc2c(NS(=O)(=O)c3ccc(Cl)cc3)cccc2C1=O	3.59%	–
Cc1ccc(S(=O)(=O)Nc2ccc3c(c2)C(=O)N([C@H](C)CO)C[C@@H](C)[C@H](CN(C)S(=O)(=O)c2ccc(Cl)cc2)OCCCC[C@H](C)O3)cc1	-3.73%	–
C[C@@H]1CN([C@H](C)CO)C(=O)c2cc(NC(=O)Nc3ccc(C(F)(F)F)cc3)ccc2O[C@@H](C)CCCCO[C@H]1CN(C)C(=O)Nc1ccc(F)cc1	-23.5%	–
Cc1ccc(S(=O)(=O)Nc2ccc3c(c2)C(=O)N([C@@H](C)CO)C[C@H](C)[C@@H](CN(C)C(=O)Nc2ccc(C(F)(F)F)cc2)OCCCC[C@H](C)O3)cc1	7.05%	–
Cc1cccc(-c2ccc([C@H]3[C@H](CO)N4CCCCN(S(=O)(=O)c5ccccc5C)C[C@@H]34)cc2)c1	6.64%	–
C[C@@H]1CN([C@H](C)CO)C(=O)c2cc(NC(=O)Nc3ccc(F)cc3)ccc2O[C@@H](C)CCCCO[C@H]1CN(C)Cc1ccc(Cl)c(Cl)c1	6.86%	–
O=C(Nc1cccc(F)c1)N1CCCCN2[C@@H](CO)[C@@H](c3ccc(-c4ccncc4)cc3)[C@@H]2C1	-1.39%	–
C[C@@H]1CCCCO[C@H](CN(C)C)[C@H](C)CN([C@H](C)CO)C(=O)c2cc(NC(=O)Nc3cccc4ccccc34)ccc2O1	4.49%	–
C[C@@H]1CN([C@@H](C)CO)C(=O)c2cc(NC(=O)c3ccccc3)ccc2O[C@@H](C)CCCCO[C@H]1CN(C)Cc1ccc(C(F)(F)F)cc1	-5.52%	–

Compound	activity change, negative = inhibition	outcome
C[C@@H]1CCCCO[C@H](CN(C)Cc2ccc(C(F)(F)F)cc2)[C@@H](C)CN([C@@H](C)CO)C(=O)c2cc(NS(=O)(=O)c3ccccc3)ccc2O1	-7.06%	–
O=C(Nc1ccc(C(F)(F)F)cc1)N1C[C@@H]2N[C@H](C1)C2c1ccc(-c2ccccc2)cc1 (some centres not stated)	–	inactive
O=C(C[C@@H]1CC[C@H]2[C@@H](COC[C@@H](O)CN2Cc2cccc(C(F)(F)F)c2)O1)NCc1ccc(F)cc1	1.08%	–
C[C@@H]1CN([C@H](C)CO)C(=O)c2cc(NC(=O)Nc3ccc(F)cc3)ccc2O[C@@H](C)CCCCO[C@H]1CN(C)C(=O)Nc1ccc(F)cc1	5.23%	–
O=S(=O)(c1ccc(F)cc1)N1C[C@H]2[C@@H](c3ccccc31)[C@H](CO)N2Cc1ccccc1Cl	0.052%	–
C[C@@H]1CN([C@@H](C)CO)S(=O)(=O)c2ccc(C#C[C@@H](C)O)cc2O[C@@H]1CN(C)Cc1ccc(-c2ccccc2)cc1	-6.04%	–
C[C@H]1CN([C@@H](C)CO)C(=O)CCCn2nncc2CO[C@@H]1CN(C)C(=O)Nc1ccc(-c2cccs2)cc1	8.62%	–
Cc1ccc(S(=O)(=O)Nc2cccc3c2O[C@@H](CN(C)C(=O)Nc2ccc(C(F)(F)F)cc2)[C@@H](C)CN([C@H](C)CO)C3=O)cc1	5.4%	–
COc1ccc(CN2[C@H](CO)[C@H]3c4ccccc4NC[C@H]32)cc1	-2.92%	–
CCCN1[C@H](C(=O)N2CCOCC2)[C@@H](CO)[C@@H]2Cn3c(ccc(/C=C/c4ccccc4)c3=O)[C@@H]21	4.45%	–
O=C(C[C@@H]1C[C@H]2c3cc(NC(=O)C4CCOCC4)ccc3O[C@H]2[C@H](CO)O1)NCc1ccc(Oc2ccccc2)cc1	-3.01%	–
C[C@@H]1CN([C@H](C)CO)C(=O)c2cc(NC(=O)c3ccncc3)ccc2O[C@@H](C)CCCCO[C@H]1CN(C)Cc1ccc(C(F)(F)F)cc1	-8.21%	–
Cc1cccc(-c2ccc([C@H]3[C@@H](CO)N4CCCCN(S(=O)(=O)c5cccc(C)c5)C[C@@H]34)cc2)c1	2.15%	–
C[C@@H]1CN([C@H](C)CO)C(=O)c2cc(NS(=O)(=O)c3ccc(F)cc3)ccc2O[C@@H]1CN(C)Cc1ccc(C(F)(F)F)cc1	-1.26%	–
C[C@@H]1CN([C@H](C)CO)C(=O)c2c(c3ccccc3n2C)-c2ccccc2CO[C@@H]1CN(C)S(=O)(=O)c1ccc(C(F)(F)F)cc1	-3.85%	–
C[C@@H]1CCCCO[C@@H](CN(C)S(=O)(=O)c2ccc(Cl)cc2)[C@H](C)CN([C@@H](C)CO)C(=O)c2cc(NS(=O)(=O)c3ccc(Cl)cc3)ccc2O1	-13.3%	–
C[C@H](CO)N1C[C@H](C)[C@H](CN(C)S(=O)(=O)c2cccs2)OCCCC[C@H](C)Oc2ccc(NC(=O)NC3CCCCC3)cc2C1=O	-6.81%	–
Cc1ccc(S(=O)(=O)Nc2ccc3c(c2)C(=O)N([C@@H](C)CO)C[C@H](C)[C@@H](CN(C)Cc2ccc(Cl)c(Cl)c2)OCCCC[C@@H](C)O3)cc1	-31.6%	–
C[C@@H]1CCCCO[C@@H](CN(C)Cc2ccc(Cl)c(Cl)c2)[C@H](C)CN([C@H](C)CO)C(=O)c2cc(NS(=O)(=O)c3ccc(F)cc3)ccc2O1	-4.27%	–
